Fh CTSL1 inh: cathepsin L1 inhibition, PFM18AAP counter-screen; AID 1906; recombinant F. hepatica cathepsin L1, Z-Leu-Arg-MCA fluorescence; inhibition, % at 5.96 µM; 300,000 compounds, 0.49% hits;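 active means inhibition above the mean of all tested compounds plus 3 SD, set per screening campaign, cut at about 17% in these data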
sPLA2-III inh: Inhibits HGIII-sPLA2 liposome hydrolysis, primary screen; Q9NZ20; QFRET BODIPY PC-A2 liposome hydrolysis, fluorescence; inhibition, % at 12.2 µM; 370,000 compounds, 0.56% hits;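 active means inhibition above mean plus 3 SD of compounds lying within the high and low control bounds, cut at about 19% in these data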
NALP1 yeast inh: inhibitors of NALP1 inflammasome in yeast | S. cerevisiae NALP1/ASC/caspase-1 growth, X-gal OD620, 72 h | inhibition, % at 10 µM | 280,000 compounds, 0.61% hits; in the data active means inhibition mostly above about 24%, no sharp cut-off; inactive means mostly below about 32%
A3G deaminase: APOBEC3G (human) deaminase inhibition; recombinant A3G, ssDNA deamination FAM/TAMRA fluorescence; 330,000 compounds, 0.28% hits; inhibition, % at 20 µM;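 active means inhibition of at least 40% at 20 µM, with no more than 30% in the related APOBEC3A deaminase screen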
Target sequence (Q9HC16 whole entry, looked up): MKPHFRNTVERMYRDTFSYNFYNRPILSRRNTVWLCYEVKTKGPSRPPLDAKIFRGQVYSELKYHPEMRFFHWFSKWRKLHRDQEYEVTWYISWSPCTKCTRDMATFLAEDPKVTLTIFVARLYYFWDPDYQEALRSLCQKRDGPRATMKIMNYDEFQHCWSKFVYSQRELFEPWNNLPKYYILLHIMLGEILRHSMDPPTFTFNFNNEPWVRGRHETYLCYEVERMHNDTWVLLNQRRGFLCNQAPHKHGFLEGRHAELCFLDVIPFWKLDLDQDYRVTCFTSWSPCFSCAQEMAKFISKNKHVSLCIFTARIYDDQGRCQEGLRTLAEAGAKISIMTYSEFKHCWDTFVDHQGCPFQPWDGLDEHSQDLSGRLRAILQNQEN
APOBEC3A inh: blocks human APOBEC3A ssDNA deamination; inhibition, % at 20 µM; P31941; AID 493011; recombinant A3A, FAM/TAMRA ssDNA deamination fluorescence; 330,000 compounds, 0.41% hits;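 active means at least 40% inhibition at 20 µM here, with at most 30% in a related deaminase screen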
hGIII sPLA2 conf: human GIII-sPLA2 inhibition, confirmation. inhibition, % at 12.2 µM. recombinant hGIII-sPLA2, BODIPY PC-A2 QFRET fluorescence. 2,000 compounds, 34% hits. AID 743280. shares compounds with sPLA2-III inh;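 active means mean inhibition across triplicates above the hit cutoff set in the earlier primary screen, cut at about 19% in these data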
535nm interf: optically interferes with 535nm fluorescence in sPLA2 counter-screen | 2,000 compounds, 8.5% hits | shares compounds with sPLA2-III inh | BODIPY FL product fluorescence interference, QFRET | inhibition, % at 12.2 µM;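 active means average inhibition above the solvent-only control mean plus 3 SD, cut at about 6% in these data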
535nm interf DR: interferes with 535nm fluorescence in dose response counter-screen; 240 tested, under 10 active; shares compounds with sPLA2-III inh; BODIPY FL product fluorescence interference, cell-free; IC50, µM; AID 743455;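 active means IC50 at or below 10 µM; inactive means IC50 above 10 µM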
Numbers stand for hits. The list is not random: actives were taken first. Their share in the collection is about 2%.

For CCCCOc1cc(NCc2ccccc2)c2ncn(C(C)C)c2c1 the results were sPLA2-III inh 21, A3G deaminase inactive, APOBEC3A inh inactive, hGIII sPLA2 conf inactive and 535nm interf inactive.
O=C1CCC[C@H]2C[C@H](NCc3cccc(I)c3)CC[C@]23CCCN13 was read as sPLA2-III inh inactive.
For COC(=O)[C@]12C[C@H](CC(=O)NCCCCc3ccccc3)C(=O)N(CCc3ccc(OC)c(OC)c3)C1=C[C@H](C(C)C)O[C@@H]2C1CC1 the results were sPLA2-III inh inactive.
Screening NNC(=O)c1nc[nH]c1C(=O)Nc1ccccc1 returned Fh CTSL1 inh inactive, sPLA2-III inh 27, NALP1 yeast inh inactive, A3G deaminase inactive, APOBEC3A inh inactive, hGIII sPLA2 conf inactive and 535nm interf inactive.
CCN1C(=O)/C(=C\C=C2/C=CC=CN2CC)SC1=S was read as Fh CTSL1 inh inactive, sPLA2-III inh 25, NALP1 yeast inh inactive, A3G deaminase inactive, APOBEC3A inh inactive, hGIII sPLA2 conf 27 and 535nm interf inactive.
`COc1cccc(-c2n[nH]c(=S)n2Cc2ccco2)c1` gave Fh CTSL1 inh inactive, sPLA2-III inh 23, A3G deaminase inactive, APOBEC3A inh inactive, hGIII sPLA2 conf 25 and 535nm interf inactive.
C[C@H]1[C@@H](OC(=O)NCc2cccc(C(F)(F)F)c2)CC[C@@]23CCCN2C(=O)CCC[C@@H]13 was read as sPLA2-III inh inactive.
`C[n+]1cc2c3c(ccc2c2ccc4cc5c(cc4c21)OCO5)OCO3` gave sPLA2-III inh 48, hGIII sPLA2 conf 46, 535nm interf inactive and 535nm interf DR inactive.
Screening Cc1cc(=O)[nH]c2c3ccccc3nn12 returned Fh CTSL1 inh inactive, sPLA2-III inh inactive, NALP1 yeast inh inactive, A3G deaminase inactive and APOBEC3A inh inactive.
`CCOC(=O)c1sc(=S)n(C)c1NC(=O)c1ccccc1C` gave Fh CTSL1 inh inactive, sPLA2-III inh 24.4, NALP1 yeast inh inactive, A3G deaminase inactive, APOBEC3A inh inactive, hGIII sPLA2 conf inactive and 535nm interf inactive.
Screening S=C1NC2(CCCCC2)Cc2ccccc21 returned Fh CTSL1 inh inactive, sPLA2-III inh 21, NALP1 yeast inh inactive, A3G deaminase inactive, APOBEC3A inh inactive, hGIII sPLA2 conf inactive and 535nm interf inactive.
`Cc1ccc(-c2nc(C3CCCN(S(=O)(=O)c4ccc(Cl)s4)C3)no2)cc1` (centres undefined) gave sPLA2-III inh inactive.
Screening CCN(CC)C(=O)CNC(=S)N(CCCN1CCOCC1)Cc1cccs1 returned Fh CTSL1 inh inactive, sPLA2-III inh 20, NALP1 yeast inh inactive, A3G deaminase inactive, APOBEC3A inh inactive, hGIII sPLA2 conf inactive and 535nm interf inactive.
Screening O=S1(=O)CC2c3ccccc3CN2CN1C1CCCC1 (centres undefined) returned sPLA2-III inh inactive.
O=C(CCl)NC1CCCCN(Cc2ccc(OC(F)(F)F)cc2)C1=O (centres undefined) was read as sPLA2-III inh inactive.
CCCCCCCCN1CN2Cc3cc(F)ccc3C2CS1(=O)=O (centres undefined) was read as sPLA2-III inh inactive.
Screening O=C1c2ccccc2C(=O)c2c1ccc1c(=O)n(-c3ccccc3)[nH]c21 returned Fh CTSL1 inh inactive, sPLA2-III inh 26, NALP1 yeast inh inactive, A3G deaminase inactive, APOBEC3A inh inactive, hGIII sPLA2 conf 20 and 535nm interf inactive.
For NC(=O)c1cc([N+](=O)[O-])ccc1NCc1cnccn1 the results were Fh CTSL1 inh inactive, sPLA2-III inh 20, A3G deaminase inactive, APOBEC3A inh inactive, hGIII sPLA2 conf inactive and 535nm interf inactive.

Bioassay records as filed in PubChem.
